Experimental data as given in PubChem BioAssay AID602250 (The Scripps Research Institute Molecular Screening Center, 2012).
About 2,200 (0.61%) of roughly 360,000 compounds were called active. The entries come from a sample that favours actives as a whole. A number with no mark means an inactive call.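 How the source made its calls: active means inhibition above a per-plate cutoff, the plate's mean sample inhibition plus 3 SD (cut at about 24% in these data); inactive means the rest.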

Experiment: nonselective inhibitors of ATP calcium response in CHO-K1, primary screen, counter-screen for M1 antagonist project, cell-based, Fluo-8 calcium fluorescence, full deck, 1536-well (AID 602250);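 further: 0% = DMSO plus EC80 ATP and 100% = DMSO alone without ATP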
Conditions: CHO-K1 parental, ATP-induced calcium, Fluo-8 fluorescence; at 3 µM; stronger effect = higher value

Question: For COc1ccccc1C(=O)NC(CCSC)C(=O)N1CCN(C/C=C/c2ccccc2)CC1 (centres undefined), which inhibition is on record?
Answer: -0.28%

Question: Which inhibition does the source give for Cc1ccc(-n2nc3c(=O)n(C(C)C(=O)NCc4ccc5c(c4)OCO5)nc(C)c3c2C)cc1 (centres undefined) here?
Answer: -17.4%

Question: Which inhibition does the source give for CCNC(=O)c1cccc(NC(=O)C2CC(=O)N(CCc3ccccc3)C2)c1 (centres undefined) here?
Answer: -8.93%

Question: With CN(C(=O)CSc1nnc(-c2n[nH]c3ccccc23)o1)c1ccccc1 as the compound, how does the inhibition read?
Answer: -5.61%

Question: With N#Cc1c(N2CCCCC2)nc(N)c2c(N)nc(SCC(=O)O)cc12 as the compound, how does the inhibition read?
Answer: -8.03%

Question: For O=C(CCn1nnnc1CN1CCOCC1)N1CCC(c2ccccc2Cl)C1 (centres undefined), which inhibition is on record?
Answer: -9.8%

Question: For O=S(=O)(NC1CCCCC1N1CCC(O)CC1)c1ccc(Cl)cc1 (centres undefined), which inhibition is on record?
Answer: -4.04%

Question: For O=C(C1CCN(S(=O)(=O)c2cccs2)CC1)N1CCCCCC1, which inhibition is on record?
Answer: -13.2%

Question: With O=C(Nc1ccc2ccccc2c1)Nc1ccc2snnc2c1 as the compound, how does the inhibition read?
Answer: 32.6% (active)

Question: With Cc1ccccc1Cn1nc(C)c(NC(=O)C(F)(F)F)c1C as the compound, how does the inhibition read?
Answer: -5.32%

Question: Which inhibition does the source give for Cc1ccc(NC(=O)CN(C)CC(=O)Nc2cccc(F)c2)cc1[N+](=O)[O-] here?
Answer: 26.1% (active)

Question: For Cc1c(NC(=O)Nc2ccccc2Cl)sc(=S)n1C, which inhibition is on record?
Answer: 24.7% (active)

Question: With CCSc1nsc(NC(=O)Nc2cccc(C(C)=O)c2)n1 as the compound, how does the inhibition read?
Answer: 30.8% (active)

Question: With O=C(c1ccc(F)cc1)N1CCC(n2nnc3ccccc32)CC1 as the compound, how does the inhibition read?
Answer: 5.53%

Question: For Cc1nc(SCC(=O)NC2CCCC2)[nH]c(=O)c1C, which inhibition is on record?
Answer: -8.77%

Question: Which inhibition does the source give for COC(=O)c1ccccc1NC(=O)CN(Cc1ccc(Cl)cc1)S(C)(=O)=O here?
Answer: -17.4%

Question: With COc1ccc(-c2nn(C)c(=O)c3ccccc23)cc1NC(=O)COc1ccccc1 as the compound, how does the inhibition read?
Answer: 23.8% (active)

Question: For Cn1c(=O)c2c(SCC(=O)N3CCOCC3)nc(C3CC3)nc2n(C)c1=O, which inhibition is on record?
Answer: -6.78%

Question: Which inhibition does the source give for O=C(N[C@H]1C/C=C\C(c2ccc(F)cc2)N(Cc2ccccc2)C(=O)C1)OCC1c2ccccc2-c2ccccc21 (some centres undefined) here?
Answer: -13%

Question: For Cc1cc(=O)n2nc(N3CCCC(C(=O)NCc4ccc(Cl)cc4)C3)sc2n1 (centres undefined), which inhibition is on record?
Answer: -0.44%

Question: For COc1ccc(OC)c(Nc2nc3ccccc3n3cnnc23)c1, which inhibition is on record?
Answer: -12.2%

Question: With CS(=O)(=O)N1CCc2cc(C(=O)Nc3ccccc3Br)ccc21 as the compound, how does the inhibition read?
Answer: 25.4% (active)

Question: For Cc1ccccc1C1=NC(C(F)(F)F)(C(F)(F)F)c2c(n(-c3ccc(F)cc3)c(=O)[nH]c2=O)N1, which inhibition is on record?
Answer: -9.81%

Question: With O=C1OC(Cc2ccccc2)C(c2ccccc2)C1=O (centres undefined) as the compound, how does the inhibition read?
Answer: -2.69%

Question: With CCC(=O)Nc1ccccc1C(=O)N1CCN(Cc2ccccc2)CC1 as the compound, how does the inhibition read?
Answer: 19.3%

Question: With FC(F)(F)Oc1ccc(NC(=S)NCc2ccccc2)cc1 as the compound, how does the inhibition read?
Answer: 26.5% (active)

Question: Which inhibition does the source give for O=C(CSc1nnc2ccc(-c3ccncc3)nn12)N1CCCCC1 here?
Answer: -8.71%

Question: For COc1cc(/C=C(\C#N)C(=O)Nc2ccc3ccccc3c2)c([N+](=O)[O-])cc1OC, which inhibition is on record?
Answer: 0.2%

Question: With O=C(c1ccc(C(F)(F)F)cc1)C1CCCN(C(=O)c2csnn2)C1 (centres undefined) as the compound, how does the inhibition read?
Answer: -23.1%

Question: For Cc1cc(OCC(=O)Nc2c(C)n(C)n(-c3ccccc3)c2=O)ccc1[N+](=O)[O-], which inhibition is on record?
Answer: -14.3%

Question: Which inhibition does the source give for CCCCN(C(=O)c1ccc(OC(F)(F)F)cc1)c1c(N)n(CCC)c(=O)[nH]c1=O here?
Answer: -6.23%

Question: With COc1ccc(-c2nn(-c3ccccc3)cc2C(=O)Nc2nccs2)cc1OC as the compound, how does the inhibition read?
Answer: 33.9% (active)

Question: Which inhibition does the source give for Cc1ccccc1N1CCN(C2CCCN(C(=O)c3cn4c(C)cccc4n3)C2)CC1 (centres undefined) here?
Answer: -0.61%

Question: With COc1cc(S(=O)(=O)N2CCOCC2)ccc1NC(=O)COc1ccc(N(C)S(=O)(=O)c2ccc(C)cc2)cc1 as the compound, how does the inhibition read?
Answer: -12%

Question: For CC(C)OCCCNC(=O)c1ccc(C2SCC(=O)N2Cc2ccco2)cc1 (centres undefined), which inhibition is on record?
Answer: -4.67%

Question: Which inhibition does the source give for Cc1nn(-c2ccc(F)cc2)c(Cl)c1/C=C(/CCC(=O)O)c1nc2ccccc2s1 here?
Answer: -3.61%

Question: Which inhibition does the source give for C/C(=N/OC(=O)c1cccc(C(F)(F)F)c1)c1cnccn1 here?
Answer: -1.12%

Question: With CCN(CC(=O)NC(C)C)C(=O)CCNC(=O)c1ccc(Cl)cc1 as the compound, how does the inhibition read?
Answer: -14.6%

Question: Which inhibition does the source give for COCC(C)NC(=O)c1ccc(-n2nc(C(F)(F)F)cc2-c2cccs2)cc1 (centres undefined) here?
Answer: -4.35%

Question: For O=C1NC[C@@H](Cc2ccc(O)cc2)N(CCc2cccc(F)c2)C1=O, which inhibition is on record?
Answer: -5%

Question: For CCO/N=C(/C)c1c(O)cc(-c2ccccc2)n(-c2ccccc2)c1=O, which inhibition is on record?
Answer: -7.62%

Question: Which inhibition does the source give for N/C(=N\OC(=O)N1c2ccccc2Sc2ccccc21)c1ccc(Br)cc1 here?
Answer: -4.6%

Question: For C=CCSc1nsc(NC(=O)Nc2cccc(C(C)=O)c2)n1, which inhibition is on record?
Answer: 24.7% (active)

Question: Which inhibition does the source give for COc1ccc(C(=O)NCCCN2CCOCC2)cc1Br here?
Answer: 8.25%

Question: For O=C1NNC(c2ccccc2)=N/C1=C\c1ccc(Cl)cc1, which inhibition is on record?
Answer: 3.07%

Question: With COc1ccccc1CNC(=O)c1cc(-c2cc(Cl)ccc2C)n[nH]1 as the compound, how does the inhibition read?
Answer: -17.7%

Question: Which inhibition does the source give for CN1OC[C@@H]2CN(C(=O)c3cccc4ccccc34)[C@H](c3ccc(N4CCCCC4)cc3)C[C@@H]21 here?
Answer: 16.5%

Question: For CCOC(=O)C1=CC[C@@H](c2ccncc2)N(S(=O)(=O)c2ccc(C)cc2)C1, which inhibition is on record?
Answer: 25.1% (active)

Question: For CN(C)S(=O)(=O)c1ccc(C(=O)NCCN=C2NS(=O)(=O)c3ccccc32)cc1, which inhibition is on record?
Answer: -3.13%

Question: Which inhibition does the source give for CC(C)C1C(=O)N(Cc2cn(CCC3OCCO3)nn2)CCS(=O)(=O)N1Cc1ccc(-c2ccccc2C(F)(F)F)cc1 (centres undefined) here?
Answer: -1.16%

Question: For O=C(CC1Sc2ccccc2NC1=O)NNc1ccc(Cl)c(Cl)c1 (centres undefined), which inhibition is on record?
Answer: -13.4%

Question: Which inhibition does the source give for C#CCNC(=O)C[C@@H]1C[C@@]2(C(=O)OCC)CCCC=C2N(Cc2ccco2)C1=O here?
Answer: -0.85%

Question: For O=C(NCCCN1CCOCC1)c1cc(-c2ccc(Cl)cc2)on1, which inhibition is on record?
Answer: -8.77%

Question: For O=C(CNS(=O)(=O)c1ccccc1)NCC(=O)OCc1ccccc1F, which inhibition is on record?
Answer: -0.17%

Question: For Cc1c(C)n(Cc2ccc(Cl)cc2)c2ccc(C(=O)NCCCN3CCOCC3)cc12, which inhibition is on record?
Answer: 31.3% (active)

Question: With COc1ccc(N2CCN(C(=S)Nc3ccc(S(N)(=O)=O)cc3)CC2)cc1 as the compound, how does the inhibition read?
Answer: -21.9%

Question: For O=C(Nc1cccc(Cl)c1)Nc1ccccc1NS(=O)(=O)c1cccs1, which inhibition is on record?
Answer: 36.7% (active)

Question: For Cc1ccc(OS(=O)(=O)c2ccc(-c3csc(C)n3)s2)c(C)c1, which inhibition is on record?
Answer: -12%

Question: For C=CCC1(CC=C)CCCN1C(=O)c1cc(COc2ccc(-n3cncn3)cc2)on1, which inhibition is on record?
Answer: 31.3% (active)
